# High-throughput results (PubChem)
# Most compounds without a hit are left out; they make up all but 4.2% or so of the library.
# TIM10 inh – inhibits growth of TIM10 yeast strain; S. cerevisiae TIM10 strain growth, BacTiter-Glo luminescence, 24 h; inhibition, % at 10 µM; hit rate 1.4% among 330,000;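 active = inhibition of 40% or more at the single tested concentration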;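 also: wild-type TIM10 isogenic control strain grown at permissive 25 °C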
# V-ATPase pH – yeast V-ATPase proton transport regulation by pHLuorin. S. cerevisiae, pHLuorin cytosolic pH fluorescence. response, % at 10 µM. hit rate 0.37% among 350,000. AID 504577; in the data active = response mostly above about 7.3%, no sharp cut-off; inactive = mostly below about 5.4%; also: actives read high
# tim10-1 inh – inhibits growth of tim10-1 mutant yeast; S. cerevisiae tim10-1 ts strain growth, BacTiter-Glo, 24 h; inhibition, % at 20 µM; hit rate 2.2% among 330,000; AID 463190;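 active = inhibition of at least 40%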;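 also: mutant grown at 25 °C; 0% = DMSO wells with yeast and 100% = wells holding no yeast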
# tim23-1 inh – tim23-1 yeast growth inhibition. AID 463212. inhibition, % at 20 µM. S. cerevisiae tim23-1 growth, BacTiter-Glo luminescence, 24 h. hit rate 1.3% among 330,000;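 active = growth inhibition of the mutant yeast at or above 50%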;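 also: temperature-sensitive mutant grown at 25 °C; plate controls were DMSO-treated mutant yeast for no effect and medium wells lacking yeast for full effect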
# NLRP3 yeast inh – inhibitors of NALP3 inflammasome in yeast. Yeast reconstituted NLRP3/ASC/caspase-1, beta-gal luminescence, 24 h. inhibition, % at 10 µM. hit rate 0.39% among 330,000;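 active = inhibition of 50% or more; inactive = inhibition below 50%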;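 also: plate controls were induced DMSO wells for no effect and uninduced yeast grown without galactose for full effect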
# NALP1 yeast inh – inhibitors of NALP1 inflammasome in yeast; S. cerevisiae NALP1/ASC/caspase-1 growth, X-gal OD620, 72 h; inhibition, % at 10 µM; hit rate 0.61% among 280,000; in the data active = inhibition mostly above about 24%, no sharp cut-off; inactive = mostly below about 32%
# tim10 confirm – TIM10 yeast growth inhibition, confirmed; shares compounds with TIM10 inh; S. cerevisiae tim10 strain growth, BacTiter-Glo luminescence, 24 h; inhibition, % at 10 µM; hit rate 63% among 4,600;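 active = inhibition of yeast growth at or above a set limit in either of two replicates at 10 µM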;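 also: this counterscreen used the strain with wild-type TIM10; 0% = yeast with DMSO and 100% = medium wells lacking yeast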
# Numbers without * were called inactive; · = not tested or not shown.
SMILES,TIM10 inh,V-ATPase pH,tim10-1 inh,tim23-1 inh,NLRP3 yeast inh,NALP1 yeast inh,tim10 confirm
COc1cc(Cl)ccc1OCc1cc(C(=O)N2CCN(C3CCCCC3)CC2)no1,·,-1.6,·,·,·,·,·
COCCCn1c(=O)c2ccccc2n2c(=S)[nH]nc12,-18.5,2.5,-1.3,1.0,3.6,-28.5,·
Oc1ccc(-c2nc3ccc4ccccc4c3c3c2CCC3)cc1O,41.4*,-5.7,13.7,35.5,7.9,17.0,36.4*
O=C(Oc1ccc2c(=O)c(Cl)coc2c1)c1cccnc1,45.1*,-1.6,-12.1,-26.9,7.4,12.2,-13.2
CC(C)c1ccccc1OCC(O)CN1CCN(S(=O)(=O)c2ccc([N+](=O)[O-])cc2)CC1 (stereo not drawn),40.1*,2.0,34.9,38.7,13.9,-7.0,52.3*
COCCCNC(=O)/C(C#N)=C/c1cccc(NC(=O)c2ccccc2Cl)c1,45.1*,-2.9,31.7,43.8,-12.4,29.1,45.5*
COc1ccccc1/C=C/C(=O)NC(=S)NCC1CCCO1 (stereo not drawn),41.8*,-1.6,34.1,21.5,15.1,-3.4,34.8*
O=C(Nc1ncn[nH]1)c1ccc([N+](=O)[O-])cc1[N+](=O)[O-],42.6*,-1.7,6.1,-4.9,-3.2,-5.1,-20.4
Cc1ccc(C(=O)N2CCN(Cc3ccccc3)CC2)o1,11.6,-0.9,0.4,-2.1,16.4,10.1,·
Cc1nc2cc(C(=O)OCC(=O)NC3CCS(=O)(=O)C3)ccc2n1-c1ccccc1 (stereo not drawn),-2.9,-1.6,2.7,6.2,24.1,6.7,·
O=C(Nc1nnc(-c2ccc(F)cc2)o1)C1CCCN1S(=O)(=O)c1cccs1 (stereo not drawn),-11.9,-1.9,-1.9,3.7,2.4,·,·
CCN(CC(=O)NC(C)(C)C)C(=O)c1ccc2c(c1)S(=O)(=O)c1ccccc1C2=O,-5.7,-0.1,1.5,7.4,-2.6,4.2,·
Cc1ccc(N2C(=O)CC(Cc3cccc(C)c3)C2=O)cc1 (stereo not drawn),-22.0,-1.9,4.1,15.3,18.5,-4.2,·
Clc1ccc2[nH]cc(-c3nnnn3-c3ccccc3)c2c1,41.7*,2.4,28.6,21.3,12.1,12.4,28.9
COc1ccc(CN2CCN(c3ncnc4scc(-c5ccc(F)cc5)c34)CC2)cc1,42.0*,5.5,34.5,47.5,0.1,5.8,45.5*
COc1ccc(-c2nc(=S)c3ccc4ccccc4c3[nH]2)cc1,·,-1.8,·,·,·,9.4,·
CN(C(=O)CSc1nnc2n1CCCCC2)C1(C#N)CCCCC1,-1.8,-1.4,-13.6,-2.2,4.8,·,·
O=C(COc1ccccc1)N=C1SC2CS(=O)(=O)CC2N1c1ccccc1 (stereo not drawn),96.9*,0.2,13.8,6.0,-1.3,6.7,-5.0
Cc1ccc(C(=O)Nc2ccccc2C(=O)N2CC3(C)CC2CC(C)(C)C3)cc1 (stereo not drawn),44.4*,1.9,32.8,30.9,12.6,5.1,23.9
COc1ccc(/C=N/Nc2ncnc(Cl)c2N)cc1OC,-4.7,-1.9,4.9,8.5,16.7,14.5,·
Cc1c(N=c2c(=O)c3ccccc3c2=O)c(=O)n(-c2ccccc2)n1C,-0.3,·,8.8,10.5,9.7,·,·
O=C1C=C(c2ccc(OC(F)(F)F)cc2)C[C@@H](c2ccc(Cl)cc2)C1,16.9,-3.3,24.7,32.0,8.9,·,·
NNc1nc(Nc2ccc([N+](=O)[O-])cc2)nc(N2CCCCCC2)n1,97.3*,1.8,32.8,42.0,24.1,11.5,25.5
COc1ccccc1C(=O)Nc1ccc2c(c1)n(C)c(=O)n2C,0.0,1.2,13.0,11.8,17.6,5.5,·
O=C(COC(=O)CNS(=O)(=O)c1cc(C(F)(F)F)ccc1Cl)NC1CC1,10.8,0.4,-12.8,1.1,2.6,·,·
O=C(CCN1C(=O)/C(=C\c2ccccc2F)SC1=S)N1CCCCC1,42.2*,0.4,29.5,44.3,24.7,-4.7,17.9
COc1ccc(N=Nc2nc(-c3ccccc3)c(-c3ccccc3)[nH]2)cc1,41.4*,0.1,32.2,33.6,47.5,21.9,8.4
O=C(c1ccc([N+](=O)[O-])s1)N1CCN(c2ccc(C(F)(F)F)cn2)CC1,42.3*,-3.6,9.6,32.3,7.3,9.1,26.9
COc1ccc(-c2cn[nH]c2-c2ccc(OCc3ccc(F)cc3)cc2O)cc1OC,40.1*,-0.9,30.9,22.5,2.8,-4.0,33.5*
COc1cc(C2CC(=O)Oc3cc(C)c(Cl)c(C)c32)cc(OC)c1OC (stereo not drawn),-12.1,1.6,7.0,28.3,·,·,·
